How the values were obtained:
Experiment in all cases: DAPPL (digital affinity profiling via proximity ligation, sequencing); 10 mM Tris-HCl pH 7.5, 50 mM NaCl, 1 mM DTT, 4% glycerol, room temperature, 30 min; GST-TFs on glutathione beads, 16-mer random dsDNA library, 0.1% formaldehyde crosslink after washing; high values mean tight binding
Settings in all cases: protein: recombinant; tags: N-terminal GST; dsDNA, one strand shown
ERF = target: T1, ERF (Homo sapiens, UniProt P50548 1-548)
T1 sequence: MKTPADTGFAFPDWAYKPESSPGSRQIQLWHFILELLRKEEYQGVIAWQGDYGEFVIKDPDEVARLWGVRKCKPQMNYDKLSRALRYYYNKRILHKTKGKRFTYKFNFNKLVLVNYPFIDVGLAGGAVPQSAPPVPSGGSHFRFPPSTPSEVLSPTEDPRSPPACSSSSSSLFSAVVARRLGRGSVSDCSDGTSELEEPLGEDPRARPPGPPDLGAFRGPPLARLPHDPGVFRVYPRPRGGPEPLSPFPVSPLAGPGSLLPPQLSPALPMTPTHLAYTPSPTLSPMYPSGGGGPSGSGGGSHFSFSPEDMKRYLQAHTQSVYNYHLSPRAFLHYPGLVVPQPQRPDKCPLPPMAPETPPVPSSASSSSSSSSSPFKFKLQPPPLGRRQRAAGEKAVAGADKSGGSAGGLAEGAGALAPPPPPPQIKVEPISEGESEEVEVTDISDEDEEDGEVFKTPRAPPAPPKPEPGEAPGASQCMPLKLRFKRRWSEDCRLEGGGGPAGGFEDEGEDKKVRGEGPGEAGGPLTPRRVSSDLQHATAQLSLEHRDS
How it was run: (§1)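 Human transcription factors carrying a GST fusion were produced in yeast, bound to glutathione beads, tagged with DNA barcodes and pooled together with a tag-only sample. Each pool was held with 200 nmole of a random double-stranded 16-mer DNA library in Tris/NaCl/DTT/glycerol buffer for 30 min at room temperature, then washed, crosslinked in 0.1% formaldehyde, proximity-ligated with BsaI/T4 ligase (1 h, 37 °C), PCR-amplified and sequenced on an Illumina NextSeq500. Binding signal is the read frequency of each hexamer for a given factor divided by its frequency in the tag-only sample.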

ETV3L = target: T2, ETV3L (Homo sapiens, UniProt Q6ZN32 1-361)
T2 sequence: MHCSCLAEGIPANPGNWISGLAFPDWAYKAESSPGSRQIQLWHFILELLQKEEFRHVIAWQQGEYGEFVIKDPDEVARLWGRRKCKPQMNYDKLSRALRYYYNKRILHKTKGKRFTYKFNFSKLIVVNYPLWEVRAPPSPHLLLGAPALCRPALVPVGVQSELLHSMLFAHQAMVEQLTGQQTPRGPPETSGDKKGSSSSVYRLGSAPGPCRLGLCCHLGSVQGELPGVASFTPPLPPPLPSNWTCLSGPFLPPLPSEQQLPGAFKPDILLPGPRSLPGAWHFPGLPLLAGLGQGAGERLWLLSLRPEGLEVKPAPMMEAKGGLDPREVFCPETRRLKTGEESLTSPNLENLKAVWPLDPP
How it was run: as §1

ETS2 = target: T3, ETS2 (Homo sapiens, UniProt P15036 1-469)
T3 sequence: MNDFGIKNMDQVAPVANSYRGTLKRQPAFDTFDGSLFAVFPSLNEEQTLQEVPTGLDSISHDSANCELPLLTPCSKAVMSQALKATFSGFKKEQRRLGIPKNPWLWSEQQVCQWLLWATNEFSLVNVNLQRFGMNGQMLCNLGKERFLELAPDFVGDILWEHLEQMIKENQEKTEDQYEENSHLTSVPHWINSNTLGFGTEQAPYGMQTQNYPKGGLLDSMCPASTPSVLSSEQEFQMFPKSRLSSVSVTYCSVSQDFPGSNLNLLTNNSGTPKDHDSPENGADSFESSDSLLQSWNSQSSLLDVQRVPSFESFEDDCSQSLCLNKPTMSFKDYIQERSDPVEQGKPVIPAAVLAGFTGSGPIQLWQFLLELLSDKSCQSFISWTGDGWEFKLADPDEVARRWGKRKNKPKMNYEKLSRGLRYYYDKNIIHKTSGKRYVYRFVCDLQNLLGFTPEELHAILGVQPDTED
How it was run: as §1

SPDEF = target: T4, SPDEF (Homo sapiens, UniProt O95238 1-335)
T4 sequence: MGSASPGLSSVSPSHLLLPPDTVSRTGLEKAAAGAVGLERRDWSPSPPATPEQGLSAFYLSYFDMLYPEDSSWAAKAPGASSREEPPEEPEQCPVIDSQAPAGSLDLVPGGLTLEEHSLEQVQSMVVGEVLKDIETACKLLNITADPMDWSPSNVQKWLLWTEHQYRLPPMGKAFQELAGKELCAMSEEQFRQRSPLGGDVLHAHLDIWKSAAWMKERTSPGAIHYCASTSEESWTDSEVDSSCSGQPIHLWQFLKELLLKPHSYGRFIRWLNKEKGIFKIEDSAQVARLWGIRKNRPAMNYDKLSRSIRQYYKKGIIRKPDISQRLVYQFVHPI
How it was run: as §1

ETV7 = target: T5, ETV7 (Homo sapiens, UniProt Q9Y603 1-341)
T5 sequence: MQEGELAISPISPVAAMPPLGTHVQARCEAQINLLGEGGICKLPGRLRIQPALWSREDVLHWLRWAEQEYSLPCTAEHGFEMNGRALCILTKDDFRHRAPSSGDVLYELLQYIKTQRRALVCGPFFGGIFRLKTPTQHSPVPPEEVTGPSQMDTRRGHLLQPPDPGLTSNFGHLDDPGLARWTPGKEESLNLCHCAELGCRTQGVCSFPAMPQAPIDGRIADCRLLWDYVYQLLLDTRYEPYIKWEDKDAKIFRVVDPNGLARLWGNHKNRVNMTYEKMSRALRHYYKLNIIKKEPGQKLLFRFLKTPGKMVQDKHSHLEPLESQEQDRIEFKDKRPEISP
How it was run: as §1

ELF5 = target: T6, ELF5 (Homo sapiens, UniProt Q9UKW6-2 1-255)
T6 sequence: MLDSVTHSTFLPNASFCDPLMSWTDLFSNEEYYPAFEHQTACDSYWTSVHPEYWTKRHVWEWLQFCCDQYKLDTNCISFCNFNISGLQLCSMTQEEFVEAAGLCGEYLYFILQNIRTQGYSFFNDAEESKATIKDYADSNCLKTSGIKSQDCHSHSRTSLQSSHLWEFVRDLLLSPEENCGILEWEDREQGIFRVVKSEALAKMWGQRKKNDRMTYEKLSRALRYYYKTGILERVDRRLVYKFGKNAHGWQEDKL
How it was run: as §1

ETV3 = target: T7, ETV3 (Homo sapiens, UniProt P41162-2 1-143)
T7 sequence: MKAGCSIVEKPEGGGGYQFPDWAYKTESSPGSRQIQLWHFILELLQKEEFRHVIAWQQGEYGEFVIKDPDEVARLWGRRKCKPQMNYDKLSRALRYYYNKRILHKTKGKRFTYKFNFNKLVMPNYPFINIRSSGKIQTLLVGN
How it was run: as §1

ETV6 = ETV6 (Homo sapiens, UniProt P41212 1-452)
How it was run: as §1

Sequence of ETV6 (P41212 whole entry): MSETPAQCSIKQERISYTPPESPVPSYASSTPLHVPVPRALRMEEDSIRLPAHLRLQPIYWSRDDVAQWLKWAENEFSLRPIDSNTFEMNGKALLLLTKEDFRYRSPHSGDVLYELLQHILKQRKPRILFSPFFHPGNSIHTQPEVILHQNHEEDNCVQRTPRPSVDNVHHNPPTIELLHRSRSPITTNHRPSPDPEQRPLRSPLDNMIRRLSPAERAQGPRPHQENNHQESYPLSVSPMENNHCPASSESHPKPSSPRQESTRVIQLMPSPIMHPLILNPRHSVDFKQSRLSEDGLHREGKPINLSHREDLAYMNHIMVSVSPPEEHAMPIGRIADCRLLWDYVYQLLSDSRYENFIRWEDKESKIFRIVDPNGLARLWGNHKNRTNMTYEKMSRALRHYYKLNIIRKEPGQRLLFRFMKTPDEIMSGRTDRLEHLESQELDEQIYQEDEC

| Sequence | binding signal (ERF) | binding signal (ETV3L) | binding signal (ETS2) | binding signal (SPDEF) | binding signal (ETV7) | binding signal (ELF5) | binding signal (ETV3) | binding signal (ETV6) |
| --- | --- | --- | --- | --- | --- | --- | --- | --- |
| CCTAAC | 1.53 fold enrichment (6-mer frequency, TF over GST control) | 1.45 fold enrichment (6-mer frequency, TF over GST control) | 1.38 fold enrichment (6-mer frequency, TF over GST control) | 1.41 fold enrichment (6-mer frequency, TF over GST control) | 1.25 fold enrichment (6-mer frequency, TF over GST control) | 1.39 fold enrichment (6-mer frequency, TF over GST control) | 1.32 fold enrichment (6-mer frequency, TF over GST control) | 1.3 fold enrichment (6-mer frequency, TF over GST control) |
| GGATGT | 1.41 fold enrichment (6-mer frequency, TF over GST control) | 1.63 fold enrichment (6-mer frequency, TF over GST control) | 1.72 fold enrichment (6-mer frequency, TF over GST control) | 3.07 fold enrichment (6-mer frequency, TF over GST control) | 1.45 fold enrichment (6-mer frequency, TF over GST control) | 1.87 fold enrichment (6-mer frequency, TF over GST control) | 1.78 fold enrichment (6-mer frequency, TF over GST control) | 1.66 fold enrichment (6-mer frequency, TF over GST control) |
| GGGTTT | 1.17 fold enrichment (6-mer frequency, TF over GST control) | 1.1 fold enrichment (6-mer frequency, TF over GST control) | 1.1 fold enrichment (6-mer frequency, TF over GST control) | 1 fold enrichment (6-mer frequency, TF over GST control) | 1.12 fold enrichment (6-mer frequency, TF over GST control) | 1.1 fold enrichment (6-mer frequency, TF over GST control) | 1.18 fold enrichment (6-mer frequency, TF over GST control) | 1.07 fold enrichment (6-mer frequency, TF over GST control) |
| ATGATC | 1.33 fold enrichment (6-mer frequency, TF over GST control) | 1.22 fold enrichment (6-mer frequency, TF over GST control) | 1.16 fold enrichment (6-mer frequency, TF over GST control) | 1.27 fold enrichment (6-mer frequency, TF over GST control) | 1.22 fold enrichment (6-mer frequency, TF over GST control) | 1.22 fold enrichment (6-mer frequency, TF over GST control) | 1.2 fold enrichment (6-mer frequency, TF over GST control) | 1.19 fold enrichment (6-mer frequency, TF over GST control) |
| TGCCGC | 1.32 fold enrichment (6-mer frequency, TF over GST control) | 1.22 fold enrichment (6-mer frequency, TF over GST control) | 1.33 fold enrichment (6-mer frequency, TF over GST control) | 1.15 fold enrichment (6-mer frequency, TF over GST control) | 1.22 fold enrichment (6-mer frequency, TF over GST control) | 1.22 fold enrichment (6-mer frequency, TF over GST control) | 1.36 fold enrichment (6-mer frequency, TF over GST control) | 1.27 fold enrichment (6-mer frequency, TF over GST control) |
| ATGCCC | 1.31 fold enrichment (6-mer frequency, TF over GST control) | 1.26 fold enrichment (6-mer frequency, TF over GST control) | 1.29 fold enrichment (6-mer frequency, TF over GST control) | 1.36 fold enrichment (6-mer frequency, TF over GST control) | 1.45 fold enrichment (6-mer frequency, TF over GST control) | 1.27 fold enrichment (6-mer frequency, TF over GST control) | 1.32 fold enrichment (6-mer frequency, TF over GST control) | 1.35 fold enrichment (6-mer frequency, TF over GST control) |
| ACATAC | 1.23 fold enrichment (6-mer frequency, TF over GST control) | 1.15 fold enrichment (6-mer frequency, TF over GST control) | 1.21 fold enrichment (6-mer frequency, TF over GST control) | 1.2 fold enrichment (6-mer frequency, TF over GST control) | 1.12 fold enrichment (6-mer frequency, TF over GST control) | 1.14 fold enrichment (6-mer frequency, TF over GST control) | 1.18 fold enrichment (6-mer frequency, TF over GST control) | 1.17 fold enrichment (6-mer frequency, TF over GST control) |
| TCCGGG | 1.38 fold enrichment (6-mer frequency, TF over GST control) | 1.4 fold enrichment (6-mer frequency, TF over GST control) | 1.67 fold enrichment (6-mer frequency, TF over GST control) | 2.46 fold enrichment (6-mer frequency, TF over GST control) | 1.44 fold enrichment (6-mer frequency, TF over GST control) | 2.39 fold enrichment (6-mer frequency, TF over GST control) | 1.71 fold enrichment (6-mer frequency, TF over GST control) | 1.77 fold enrichment (6-mer frequency, TF over GST control) |
